Data taken from PubChem BioAssay (NCI).
The panel holds about 83,000 compounds, 20% with a hit somewhere; the sample as a whole holds those more often.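 96-well plates, one dose, 48 hours. Percent growth reported; active if below 10.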 Unmarked numbers belong to inactive results. Calls of active or inactive are those of the source.

system: HL-60(TB) leukemia; experiment: NCI-60 one-dose screen, 48 h (100 = growth as untreated, 0 = no growth, -100 = all killed); settings: 10 µM unless noted

Row | SMILES | growth
1 | C[C@@H]1CC[C@@H]2[C@@H]1[C@H](OC(=O)c1ccc3ccccc3c1)[C@]1(C3CCCCC3)C[C@@H](OC(=O)CO)[C@@]2(C)O1 | 30.6%
2 | O=C(CCCCNC(=O)c1nc(-c2ccccc2)n(-c2ccccc2)n1)NO | 97%
3 | Cc1ccc(/C=C(/C#N)n2nnc3ncccc32)cc1 | 0.0853% (active)
4 | CC[C@H](Nc1nc(N)nc(C)c1C#N)c1nc2cccc(NCc3ccc(C(=O)NO)cc3)c2c(=O)n1-c1ccccc1 | 2.45% (active)
5 | CC/C=C\C[C@H]1C/C=C2/C(=O)C=C[C@H]2C/C=C\CCCC(=O)O1 | 7.94% (active)
6 | CCCS(=O)(=O)c1nc(NC2CC2)cc(-c2ccc3c(ccn3C3CC(C)(C)NC(C)(C)C3)c2)n1 | -61.7% (active)
7 | Cc1[nH]n(C(=S)Nc2nc3cc(Cl)c(F)cc3s2)c(=O)c1N=Nc1ccc(F)c(Cl)c1 | 127%
8 | CN1C(=O)NC(Cc2c[nH]c3c(Cl)cccc23)C1=O (stereo not drawn) | 98.6%
9 | CNC(=O)Nc1ccc(-c2ccc3ncnc(Nc4cccc(Cl)c4)c3c2)cc1 | 76.2%
10 | CC1CN(C2CCCCC2)C(=S)N(c2ccccc2)C1=O (stereo not drawn) | 85%
11 | CN(C)c1cccc2[nH]c(-c3[nH]ncc3Nc3ccnc(N)n3)nc12 | -42.7% (active)
12 | COC(=O)C(Cc1ccccc1)NC(=O)c1ccc(NC(=O)c2[nH]c(C)c(Cl)c2Cl)c(OC(C)C)c1 (stereo not drawn) | 99.7%
13 | Cc1cc(C)nc(NS(=O)(=O)c2ccc(Nc3ccc4c5c(n(CCCN(C)C)c(=O)c4c3)-c3ccccc3C5=O)cc2)n1 | 70.6%
